# SIRT5 inh = SIRT5 desuccinylase inhibitors, primary screen, biochemical, fluorescence imaging, single point, set 5; Purified SirT5, succinyl-peptide AMC, trypsin-coupled fluorescence; inhibition, % at 15 µM; NAD-dependent protein deacylase sirtuin-5, mitochondrial (Homo sapiens), Q9NXA8; actives 1.1% (n = 330,000); in the data active = inhibition above about 15%
# ERp5 inh = inhibitors of ERp5-driven insulin aggregation, primary screen, biochemical, turbidity, absorbance 650 nm, single point; Protein disulfide-isomerase A6 (Homo sapiens), Q15084; AID 651711, 2012; actives 0.05% (n = 350,000); inhibition, % at 9.99 µM; 90 min;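 active = mean replicate inhibition above about 25%, with every replicate also reaching it, limit read from the data, passing the limit was not always enough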
# ERAP1 inh = human ERAP1 aminopeptidase inhibitors, primary screen, biochemical, single point, plate reader; Endoplasmic reticulum aminopeptidase 1 (Homo sapiens), Q9NZ08; recombinant ERAP1, Leu-AMC fluorescence, 60 min; inhibition, % at 10.7 µM; actives 0.15% (n = 340,000); AID 652197, 2013;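 active = mean replicate inhibition of at least 30%, or all replicates individually reaching that 30% level; inactive = mean below 30% and not every replicate reaching it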;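 note: 0% = neutral control wells and 100% = L-leucinethiol positive control wells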
# Target sequence (Q9NZ08 whole entry, looked up): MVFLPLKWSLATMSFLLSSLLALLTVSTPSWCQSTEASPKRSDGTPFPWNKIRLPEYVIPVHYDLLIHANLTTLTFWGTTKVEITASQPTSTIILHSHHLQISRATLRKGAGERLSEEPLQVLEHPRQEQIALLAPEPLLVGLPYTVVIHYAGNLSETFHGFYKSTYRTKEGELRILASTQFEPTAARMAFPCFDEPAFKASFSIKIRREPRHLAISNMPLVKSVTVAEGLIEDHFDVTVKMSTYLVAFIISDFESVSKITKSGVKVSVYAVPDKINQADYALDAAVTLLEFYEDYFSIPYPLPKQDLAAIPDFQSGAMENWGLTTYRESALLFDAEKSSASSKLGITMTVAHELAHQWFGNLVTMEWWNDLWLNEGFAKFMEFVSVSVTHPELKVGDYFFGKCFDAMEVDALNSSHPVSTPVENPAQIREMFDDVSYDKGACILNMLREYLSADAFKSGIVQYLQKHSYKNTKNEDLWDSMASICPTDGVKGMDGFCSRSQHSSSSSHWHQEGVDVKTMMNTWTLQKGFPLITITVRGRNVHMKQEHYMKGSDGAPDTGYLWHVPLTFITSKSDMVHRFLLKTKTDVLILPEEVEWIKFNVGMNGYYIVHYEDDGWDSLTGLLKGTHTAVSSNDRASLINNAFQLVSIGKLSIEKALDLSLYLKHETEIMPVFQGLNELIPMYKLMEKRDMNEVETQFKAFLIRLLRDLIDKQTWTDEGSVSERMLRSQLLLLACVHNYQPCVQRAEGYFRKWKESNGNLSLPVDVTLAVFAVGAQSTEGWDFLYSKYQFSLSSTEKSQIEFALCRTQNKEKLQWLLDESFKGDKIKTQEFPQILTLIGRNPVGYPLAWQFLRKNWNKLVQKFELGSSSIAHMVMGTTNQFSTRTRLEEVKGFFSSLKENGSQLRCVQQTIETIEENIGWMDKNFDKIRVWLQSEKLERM
# PDI turbidity = inhibitors of human PDI, primary screen, biochemical, turbidity, single point, plate reader; Protein disulfide-isomerase (Homo sapiens), P07237; PDI insulin aggregation turbidity, A650, 90 min; inhibition, % at 10 µM; actives 0.052% (n = 350,000);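 active = mean inhibition across replicates of 30% or more, whatever share of single replicates reach that level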
# HDAC3 inhib = HDAC3 deacetylase inhibitors, primary screen, biochemical, fluorescence, cell-free homogeneous; Histone deacetylase 3 (Homo sapiens), O15379; recombinant HDAC3, fluorogenic peptide/trypsin coupled; inhibition, % at 8.3 µM; actives 0.15% (n = 320,000); AID 2718, 2010; in the data active = inhibition above about 26%, passing the limit was not always enough
# * marks the source's active call; other numbers are inactive results; . = no result given; ! = not active in a repeat. The entries come from a sample that favours hits as a whole.
SMILES,SIRT5 inh,ERp5 inh,ERAP1 inh,PDI turbidity,HDAC3 inhib
CCCCn1c(N)c(N(CC)C(=O)c2ccco2)c(=O)[nH]c1=O,-17,-2,84*,-8,-8
O=C(Cn1cnc2c(NCc3ccccc3)ncnc21)NCc1ccc2c(c1)OCO2,27*,-1,8,0,.
O=C(CSc1ccc(-c2ccccc2)nn1)N1CCN(c2ccccc2)CC1,18*,-1,2,-2,-6
Nc1ncnc2nc(SCc3ccccc3)[nH]c12,.,.,.,-12,8
O=C(Oc1ccc(Cl)cc1N1C(=O)CCC1=O)c1ccco1,.,.,.,-13,34*
CCc1noc(C)c1C(=O)N(CCOC)c1c(N)n(CC(C)C)c(=O)[nH]c1=O,-1,0,95*,10,1
O=C(C[C@@H]1CC[C@@H](NC(=O)c2cnccn2)[C@H](CO)O1)NCc1ccccc1F,-1,-7,2,.,.
O=C(C[n+]1ccc(C(=O)N/N=C/c2ccc(OCc3ccccc3)cc2)cc1)c1ccccc1,0,-3,-2,-2,.
COc1ccc(C#Cc2ccc3c(c2)[C@H]2[C@H](CCN2S(=O)(=O)c2ccccc2C)[C@H](CO)N3C)cc1,1,-2,4,.,.
CCCCN(C(=O)c1c(CC)noc1C)c1c(N)n(CCC)c(=O)[nH]c1=O,-3,-1,1,0,3
CC(C)[C@@H](C)NC(=O)N(C)C[C@H]1OCc2ccccc2-c2c(n(C)c3ccccc23)C(=O)N([C@@H](C)CO)C[C@H]1C,-1,1,4,.,.
CN(C)S(=O)(=O)c1cccc(NC(=O)CCCSc2ccccc2)c1,10,4,-3,-1,5
Cc1ccc(-c2ccc([C@@H]3[C@@H](CO)N4C(=O)CN(S(=O)(=O)c5cccc(F)c5)C[C@H]34)cc2)cc1,7,3,0,.,.
Nn1c(SCCOc2ccccc2)nnc1-c1cccnc1,0,-3,10,-16,5
O=C(Nc1ccccc1)[C@H]1[C@H](CO)[C@H]2Cn3c(cccc3=O)[C@H]2N1CC1CC1,0,-1,2,.,.
CCCC#Cc1cnc2c(c1)C(=O)N([C@H](C)CO)C[C@@H](C)[C@@H](CN(C)S(=O)(=O)c1cn(C)cn1)O2,3,-4,0,.,.
Cc1ccc(C)c(NC(=O)Cn2nc([N+](=O)[O-])c(Br)c2C)c1,33*,2,1,-8,.
Cc1csc(NC(=O)c2ccc(S(C)(=O)=O)cc2)n1,19*,6,-2,-8,3
Cc1ccc(S(=O)(=O)N(C)C[C@@H]2OCc3ccccc3-c3c(n(C)c4ccccc34)C(=O)N([C@H](C)CO)C[C@@H]2C)cc1,18*!,-2,0,1,.
C[C@@H]1CCCCO[C@@H](CN(C)S(=O)(=O)c2ccccc2)[C@H](C)CN([C@@H](C)CO)C(=O)c2cc(NS(=O)(=O)c3cn(C)cn3)ccc2O1,-4,0,2,.,.
Cc1ccccc1C(=O)NCC(=O)OCC(=O)NNC(=O)c1ccccc1F,-2,1,-2,1,.
O=C(Oc1ccc(O)cc1)C12CC3CC(CC(C3)C1)C2,0,-1,1,65*,3
COc1ccc(S(=O)(=O)N2CCOC23CCN(S(=O)(=O)c2ccccc2)CC3)cc1,27*,5,-1,-6,6
CN(Cc1cccc(F)c1)C(=O)c1ccc(NS(=O)(=O)c2ccc3[nH]c(=O)[nH]c3c2)cc1,-3,3,1,-10,6
Nc1c2ccccc2nc2ccccc12,-35,2,61*,-3,-47
SMILES,SIRT5 inh,ERp5 inh,ERAP1 inh,PDI turbidity,HDAC3 inhib
COc1cc2[nH]c(=O)n(CCCCCC(=O)N3CCN(c4ccccn4)CC3)c(=O)c2cc1OC,24*,1,-3,11,-2
C[C@H](CO)N1C[C@H](C)[C@H](CN(C)S(=O)(=O)c2ccc(C#N)cc2)Oc2ncc(C#Cc3ccc(C(F)(F)F)cc3)cc2C1=O,27*,6,-1,.,.
CCCCn1c(SCC(=O)Nc2nc(C)cs2)nnc1-c1cccnc1,17*,-4,-2,-10,.
CCCNC(=O)[C@H]1[C@H](CO)[C@H]2Cn3c(ccc(-c4ccc(OC)cc4)c3=O)[C@H]2N1CCC,16*,-4,-1,.,.
CCN1C/C(=C/c2ccc(OC)c(O)c2)C(=O)/C(=C/c2ccc(OC)c(O)c2)C1,-2,1,-2,4,7
COc1cccc(-c2ccc([C@H]3[C@H](CO)N4C(=O)CN(C(=O)C5CC5)C[C@@H]34)cc2)c1,1,-8,2,.,.
CCCN1[C@@H]2c3ccc(-c4cccc(OC)c4)c(=O)n3C[C@@H]2[C@@H](CO)[C@@H]1C(=O)OC,16*,0,-2,.,.
Cc1sc(NC(=O)CSc2n[nH]c(N)n2)c(C#N)c1C,16*,2,2,7,.
O=C1NC[C@H](Cc2ccccc2)N(C[C@@H]2CCCN2C[C@H](Cc2ccc(O)cc2)N2C[C@H](Cc3ccc(O)cc3)N(CCc3ccccc3)C(=O)C2=O)C1=O,0,-4,-4,.,.
Cc1c(C(=O)N(Cc2ccccc2)C2CCS(=O)(=O)C2)oc2ccccc12 (stereo not drawn),16*,-4,6,.,0
COc1ccc(S(=O)(=O)N(C)C[C@H]2Oc3ccc(NC(=O)NC(C)C)cc3CC(=O)N([C@H](C)CO)C[C@@H]2C)cc1,3,-5,1,.,.
C[C@@H]1CCCCO[C@@H](CN(C)Cc2ccc3c(c2)OCO3)[C@H](C)CN([C@H](C)CO)C(=O)c2cc(N(C)C)ccc2O1,2,4,-2,.,.
Cc1cc(N)n(-c2ccc(Oc3ccccc3)c(S(=O)(=O)O)c2)n1,47*,-2,4,-12,.
CCC(Sc1nc2ncnc(N)c2[nH]1)C(=O)O (stereo not drawn),17*,5,0,5,-5
O=S(=O)(O)c1cc(Cl)cc(N=Nc2ccc(O)cc2O)c1O,39*,-5,12,3,.
C[C@@H](NC(=O)[C@@H]1[C@@H](CO)[C@@H]2Cn3c(cccc3=O)[C@H]1N2Cc1ccccc1)c1ccccc1,7,5,-2,.,.
Cc1noc(C)c1NC(=O)N[C@@H]1CC[C@@H](CCNC(=O)C2CCC2)O[C@@H]1CO,-1,-4,3,.,.
C[C@@H]1CN([C@@H](C)CO)C(=O)c2cccc(NC(=O)C3CC3)c2O[C@H]1CN(C)C(=O)Nc1ccc(C(F)(F)F)cc1,-2,1,-1,.,.
